Assay results reported in PubChem BioAssay.
Calls of active or inactive are those of the source. Unless noted, the rule behind the calls is not given here.

Experiments:
[1] = system: Wnt5a (protein binding on small-molecule microarray); assay: Wnt5a binders on small-molecule microarray, primary screen, biophysical, 635/667 nm fluorescence (AID 1142); conditions: 635 nm fluorescence, higher = more signal;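 note: fluorescence read at 667 nm with signal to noise per printed feature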
[2] = cell viability in Huh7 cells, primary screen, cytotoxicity control for HCV replication inhibitor project, CellTiter-Glo luminescence, basal, 48 h (AID 1143); conditions: Huh7 HCV replicon, higher = more signal, called active from +8 up or from −8 down;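 note: Huh7 hepatoma cells carrying a hepatitis C replication reporter with no stimulus; test concentration not given here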
[3] = P. aeruginosa biofilm formation inhibitors, primary screen, PAO1 strain, BacTiter-Glo luminescence, LB-PBS (AID 1144); conditions: 12 h, higher = more signal
[4] = CREB reporter modulators without forskolin, primary screen, cell-based, PC12, CRE-LacZ reporter, unstimulated (AID 1145); conditions: no forskolin, luminescence, 4.5 h, higher = more signal, called active from +8 up or from −8 down
[5] = CREB reporter modulators under forskolin, primary screen, cell-based, PC12, CRE-LacZ reporter, forskolin-stimulated (AID 1146); conditions: luminescence, 4.5 h, higher = more signal, called active from +8 up or from −8 down;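 note: PC12 cells with 6xCRE LacZ reporter stimulated by forskolin 10 µM; beta-galactosidase reporter signal reflecting CREB driven transcription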
[6] = biological target: Streptavidin (Streptomyces avidinii) (UniProt P22629); assay: streptavidin binders on small-molecule microarray, primary screen, artefact control for SMM compound annotation, biophysical, 635/667 nm fluorescence (AID 1147); conditions: streptavidin binding, higher = more signal;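 note: signal reflects streptavidin binding to arrayed compounds as a control protein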
Chain of Streptavidin (Streptomyces avidinii) (P22629 whole entry, looked up): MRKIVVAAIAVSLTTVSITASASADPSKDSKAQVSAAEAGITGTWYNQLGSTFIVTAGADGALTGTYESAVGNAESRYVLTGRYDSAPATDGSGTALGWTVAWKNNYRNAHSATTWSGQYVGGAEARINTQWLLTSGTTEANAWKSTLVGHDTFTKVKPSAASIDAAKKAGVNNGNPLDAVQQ

[7] = small-molecule binders of probe aInhba, primary screen, biochemical, small-molecule microarray, 635/667 nm fluorescence (AID 1148); conditions: higher = more signal;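 note: score merges 667nm spot fluorescence with signal-to-noise for antibody binding to printed compounds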
Torsin-1A (Homo sapiens) [8] = biological target: Torsin-1A (Homo sapiens) (UniProt O14656); assay: torsin A binders from cell lysate, primary screen, small-molecule microarray, wild-type, 635/667 nm (AID 1149); conditions: COS7 hTOR1A-WT lysate, 635 nm fluorescence, higher = more signal
Chain of Torsin-1A (Homo sapiens) (O14656 whole entry, looked up): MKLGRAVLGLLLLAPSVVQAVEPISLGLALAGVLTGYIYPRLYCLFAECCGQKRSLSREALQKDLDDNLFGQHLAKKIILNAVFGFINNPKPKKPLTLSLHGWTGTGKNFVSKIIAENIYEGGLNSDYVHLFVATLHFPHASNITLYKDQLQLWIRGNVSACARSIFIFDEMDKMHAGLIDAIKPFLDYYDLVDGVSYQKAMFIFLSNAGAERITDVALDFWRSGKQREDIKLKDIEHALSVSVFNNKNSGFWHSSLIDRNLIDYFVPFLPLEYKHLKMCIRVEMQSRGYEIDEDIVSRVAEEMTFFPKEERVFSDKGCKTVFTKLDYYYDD

Torsin-1A (Homo sapiens) [9] = biological target: Torsin-1A (Homo sapiens) (UniProt O14656); assay: small-molecule binders of mutant TOR1A in lysate, primary screen, cell lysate, small-molecule microarray, COS7 lysate, 635/667 nm fluorescence (AID 1150); conditions: COS7 hTOR1A mutant lysate, 635 nm fluorescence, higher = more signal;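 note: score pools 667 nm emission and signal to noise measuring lysate protein binding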
[10] = system: Sonic hedgehog protein (Shh); assay: small-molecule binders of Shh protein, primary screen, biochemical, small-molecule microarray, 635/667 nm fluorescence (AID 1151); conditions: small-molecule microarray binding, 635 nm fluorescence; higher = more signal;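 note: Shh protein binding to compounds spotted on small-molecule microarray slides; score combines spot fluorescence intensity with signal-to-noise across triplicate slides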

| SMILES | composite z-score [1] | z-score [2] | z-score [3] | z-score [4] | z-score [5] | composite z-score [6] | composite z-score [7] | composite z-score (Torsin-1A (Homo sapiens) [8]) | composite z-score (Torsin-1A (Homo sapiens) [9]) | composite z-score [10] |
| --- | --- | --- | --- | --- | --- | --- | --- | --- | --- | --- |
| COc1cccc([C@@H]2Oc3ccc(OC)cc3C(=O)[C@H]2O)c1 | 0.115 | -4.86 (inactive) | -1.15 (inactive) | 5.45 (inactive) | -0.344 (inactive) | 2.33 | -0.152 | 0.496 | 0.42 | 0.813 |
| CC(C)=CCCC(C)=CCON=C1C[C@@H](O)[C@@H](O)[C@@H]2[C@@H]3C(=O)N(Cc4ccccc4)C(=O)[C@@H]3CC[C@@H]12 | 0.292 | 0.18 (inactive) | 0.603 (inactive) | -0.478 (inactive) | -0.0093 (inactive) | -0.0277 | -0.157 | 0.925 | 0.293 | 1.88 |
| CC(C)CON=C1C[C@@H](O)[C@@H](O)[C@@H]2[C@@H]3C(=O)N(Cc4ccc5c(c4)OCO5)C(=O)[C@@H]3CC[C@H]12 | 0.365 | -0.365 (inactive) | 1.01 (inactive) | 0.242 (inactive) | 0.201 (inactive) | 1.23 | -0.0589 | 0.217 | 0.739 | 1.45 |
| CO[C@@H]1COC(=O)[C@@H]2CCCN2C(=O)[C@@H](C)COC(=O)CC=C[C@H]1C | 0.667 | -0.193 (inactive) | -1.09 (inactive) | 1.03 (inactive) | 0.828 (inactive) | 0.119 | -0.0427 | 0.826 | 0.962 | 0.895 |
| O=C1CCCC=C1C(CCc1ccccc1)OC(=O)c1ccc(Br)cc1 (stereo not given) | -0.223 | -3.61 (inactive) | 0.96 (inactive) | 0.111 (inactive) | 0.171 (inactive) | 0.0598 | -0.218 | -0.249 | 0.0696 | -0.115 |
| COC(=O)CC=C[C@@H](C)[C@@H](C=NO[C@@H]1O[C@H](COC(C)=O)[C@@H](OC(C)=O)[C@H](OC(C)=O)[C@H]1OC(C)=O)NS(=O)(=O)c1ccc(C)cc1 | -0.0003 | 0.0322 (inactive) | -0.202 (inactive) | 7.64 (inactive) | 1.02 (inactive) | -0.909 | 0.0086 | 0.514 | 0.311 | 0.629 |
| Cc1ccc(S(=O)(=O)n2c3ccccc3c3nnc(C(=O)c4ccccc4)nc32)cc1 | 0.19 | -0.472 (inactive) | -0.673 (inactive) | 1.38 (inactive) | -1.15 (inactive) | -0.237 | 0.0998 | 0.0855 | -0.292 | 0.766 |
| CCOC(=O)NN=C1C[C@@H](O)[C@@H](O)[C@@H]2[C@@H]3C(=O)N(Cc4ccccc4)C(=O)[C@@H]3CC[C@H]12 | -0.0307 | -0.239 (inactive) | -0.704 (inactive) | -0.837 (inactive) | -0.175 (inactive) | 1.09 | -0.214 | 0.0722 | 1.36 | -0.171 |
| C[C@H]1CC[C@H]2C(=O)O[C@H](COc3ccc(C(C)(C)C)cc3)CN2[C@@H]1c1ccc(Br)cc1 | -0.185 | -1.47 (inactive) | -0.239 (inactive) | 1.72 (inactive) | -0.466 (inactive) | 0.0762 | -0.0021 | 0.188 | 0.3 | 0.48 |
| COC(=O)[C@@H]1CC[C@H](C)[C@@H](c2ccc(C)cc2)N1C(=O)c1ccc(C=NO[C@@H]2O[C@H](COC(C)=O)[C@@H](OC(C)=O)[C@H](OC(C)=O)[C@H]2OC(C)=O)cc1 | -0.0196 | -3.41 (inactive) | -0.553 (inactive) | 2.22 (inactive) | -0.138 (inactive) | 0.253 | -0.0986 | 0.203 | 0.121 | 0.891 |
| CCOC(=O)CCN1C(=O)[C@H]2[C@H]3[C@H](O)[C@H](O)CC(=NOCC(C)C)[C@H]3CC[C@H]2C1=O | 0.0106 | 0.0793 (inactive) | 0.256 (inactive) | -0.0187 (inactive) | 0.357 (inactive) | -0.0341 | -0.159 | 0.47 | -0.5 | -0.249 |
| C#CCCCON=C1[C@H]2CCn3c(=O)n(-c4ccccc4)c(=O)n3[C@H]2[C@H](O)[C@@H]2O[C@H]12 | 0.0823 | -0.146 (inactive) | 0.423 (inactive) | -0.112 (inactive) | 0.462 (inactive) | -0.126 | -0.23 | 0.494 | 1.27 | 0.504 |
| CON=C(C)CCC(=O)OC[C@H]1O[C@H](c2ccccc2)C=C[C@@H]1Oc1ccc(OC)cc1 | 0.564 | -0.539 (inactive) | -0.38 (inactive) | 1.88 (inactive) | -0.0322 (inactive) | 0.0584 | -0.0963 | 0.0952 | -0.013 | 0.556 |
| CO[C@@H]1C=CCC(=O)N[C@@H](C)C(=O)OC[C@@H](OC)[C@H](C)CCCC(=O)OC[C@H]1C | 0.122 | -0.468 (inactive) | -0.499 (inactive) | -0.808 (inactive) | 0.0561 (inactive) | 0.253 | -0.101 | 3.16 | 2.84 | 1.71 |
